Laboratory results as given in the supplement of paper PMC6992640.
± gives the standard deviation of the averaged measurements.

Each compound was assayed on HCI09 (cells of a triple-negative luminal androgen receptor type breast cancer xenograft) (assay: cell viability (% of vehicle); higher = less cytotoxic). Details: 10 µM; 72 h.
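Further: PDX cells carrying CMV promoter-driven luciferase, viability read as total photon flux per second by IVIS imaging following D-luciferin, vehicle control 0.1% DMSO.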

Compound | cell viability
Cc1ccc(-n2[nH]c(C)c(NN=C3C=CC=C(c4cccc(C(=O)O)c4)C3=O)c2=O)cc1C [Eltrombopag] | 20.5 ± 4.7
Oc1c(Cl)cc(Cl)c2cccnc12 [Chloroxine] | 28.7 ± 2.7
CCN(CC)CCCC(C)Nc1ccnc2cc(Cl)ccc12.O=P(O)(O)O.O=P(O)(O)O (stereo not drawn) [Chloroquine diphosphate] | 95.5 ± 18
COC(=O)NC(C(=O)NC(Cc1ccccc1)C(O)CN(Cc1ccc(-c2ccccn2)cc1)NC(=O)C(NC(=O)OC)C(C)(C)C)C(C)(C)C (stereo not drawn) [Atazanavir] | 57.5 ± 2
COc1cc2nccc(Oc3ccc(NC(=O)C4(C(=O)Nc5ccc(F)cc5)CC4)cc3)c2cc1OC.O=C(O)CC(O)C(=O)O [Cabozantinib malate (XL184)] | 58.2 ± 4.8
O=C(C=Cn1cnc(-c2cc(C(F)(F)F)cc(C(F)(F)F)c2)n1)NNc1cnccn1 | 31.5 ± 14
Nc1ccn(C2OC(CO)C(O)C2O)c(=O)n1 (stereo not drawn) [Cytarabine] | 94.2 ± 1.1
CO[C@H]1/C=C/O[C@@]2(C)Oc3c(C)c(O)c4c(O)c(c(/C=N/N5CCN(C6CCCC6)CC5)c(O)c4c3C2=O)NC(=O)/C(C)=C\C=C\[C@H](C)[C@H](O)[C@@H](C)[C@@H](O)[C@@H](C)[C@H](OC(C)=O)[C@@H]1C [Rifapentine] | 26.9 ± 5.9
CS(=O)(=O)O.Cc1c(O)cccc1C(=O)NC(CSc1ccccc1)C(O)CN1CC2CCCCC2CC1C(=O)NC(C)(C)C (stereo not drawn) [Nelfinavir Mesylate] | 30.1 ± 3.1
CCN(CC)CCNC(=O)c1c(C)[nH]c(C=C2C(=O)Nc3ccc(F)cc32)c1C.O=C(O)CC(O)C(=O)O [Sunitinib malate] | 11.3 ± 0.53
N.N.O=C([O-])C1(C(=O)[O-])CCC1.[Pt+2] [Carboplatin] | 91.7 ± 4
CC(NCCCc1cccc(C(F)(F)F)c1)c1cccc2ccccc12.Cl (stereo not drawn) [Cinacalcet HCl] | 21.6 ± 4.7
COC(=O)c1ccc2c(c1)NC(=O)C2=C(Nc1ccc(N(C)C(=O)CN2CCN(C)CC2)cc1)c1ccccc1 [Nintedanib (BIBF 1120)] | 51.4 ± 46
COc1cc(C(=O)NS(=O)(=O)c2ccccc2C)ccc1Cc1cn(C)c2ccc(NC(=O)OC3CCCC3)cc12 [Zafirlukast] | 22.3 ± 1.4
CCC(=C(c1ccccc1)c1ccc(OCCN(C)C)cc1)c1ccccc1.O=C(O)CC(O)(CC(=O)O)C(=O)O [Tamoxifen Citrate] | 28.1 ± 6
CCCCc1oc2ccc(NS(C)(=O)=O)cc2c1C(=O)c1ccc(OCCCN(CCCC)CCCC)cc1.Cl [Dronedarone HCl] | 24.4 ± 12
CC(C)CC(NC(=O)CNC(=O)c1cc(Cl)ccc1Cl)B(O)O (stereo not drawn) | 14.9 ± 0.73
COC(=O)C1=C(C)NC(C)=C(C(=O)OCCN(C)Cc2ccccc2)C1c1cccc([N+](=O)[O-])c1.Cl (stereo not drawn) [Nicardipine HCl] | 35.5 ± 4.3
CCOc1cc2ncc(C#N)c(Nc3ccc(F)c(Cl)c3)c2cc1NC(=O)C=CCN(C)C [Pelitinib (EKB-569)] | 21.7 ± 4.1

Compound | cell viability
CCOC(=O)c1c(CSc2ccccc2)n(C)c2cc(Br)c(O)c(CN(C)C)c12.Cl [Arbidol HCl] | 58.6 ± 4.3
CN(C)CCOc1ccc(C(=C(CCCl)c2ccccc2)c2ccccc2)cc1.O=C(O)CC(O)(CC(=O)O)C(=O)O [Toremifene Citrate] | 34.3 ± 1.8
CN(C)c1ccc(O)c2c1CC1CC3C(N(C)C)C(=O)C(C(N)=O)=C(O)C3(O)C(=O)C1=C2O.Cl (stereo not drawn) [Minocycline HCl] | 55.8 ± 58
CC(Oc1cc(-c2cnn(C3CCNCC3)c2)cnc1N)c1c(Cl)ccc(F)c1Cl [(R)-Crizotinib] | 24.8 ± 3.8
CC(C)(C)NC(=O)C1CC2CCCCC2CN1CC(O)C(Cc1ccccc1)NC(=O)C(CC(N)=O)NC(=O)c1ccc2ccccc2n1.CS(=O)(=O)O (stereo not drawn) [Saquinavir mesylate] | 57.7 ± 51
O=C1C=CC=CC1=C1NC(=C2C=CC=CC2=O)N(c2ccc(C(=O)O)cc2)N1 [Deferasirox] | 62 ± 39
Cl.OC(c1cc(C(F)(F)F)nc2c(C(F)(F)F)cccc12)C1CCCCN1 (stereo not drawn) [Mefloquine hydrochloride] | 23.9 ± 5.5
O=C(NC1CCN(CCCCC2(C(=O)NCC(F)(F)F)c3ccccc3-c3ccccc32)CC1)c1ccccc1-c1ccc(C(F)(F)F)cc1 [Lomitapide] | 26.5 ± 2.4
CCCCCCCCOc1ccccc1C(=O)Nc1ccc(C(=O)OCC[N+](C)(CC)CC)cc1.[Br-] [Otilonium Bromide] | 37.4 ± 9.3
COc1cc(Nc2c(C#N)cnc3cc(OCCCN4CCN(C)CC4)c(OC)cc23)c(Cl)cc1Cl [Bosutinib (SKI-606)] | 53.7 ± 33
CNC(=O)c1cc(Oc2ccc(NC(=O)Nc3ccc(Cl)c(C(F)(F)F)c3)c(F)c2)ccn1 [Regorafenib] | 13.2 ± 3.8
COC1=C(OC)C(=O)C(CCCCCCCCCCO)=C(C)C1=O [Idebenone] | 39.1 ± 18
Nc1ncn(C2OC(CO)C(O)C2O)c(=O)n1 (stereo not drawn) [5-Azacytidine] | 27.2 ± 6.3
CC(C)Nc1cc(-c2c[nH]c(C(=O)NC(CO)c3cccc(Cl)c3)c2)c(Cl)cn1 (stereo not drawn) | 36.8 ± 21
COc1cc(Nc2ncc(F)c(Nc3ccc4c(n3)N(COP(=O)(O)O)C(=O)C(C)(C)O4)n2)cc(OC)c1OC [Fostamatinib (R788)] | 87.2 ± 7
CNCCCC12CCC(c3ccccc31)c1ccccc12.Cl [Maprotiline HCl] | 56.8 ± 21
COc1cc(C(=O)O)ccc1NC(=O)C1NC(CC(C)(C)C)C(C#N)(c2ccc(Cl)cc2F)C1c1cccc(Cl)c1F (stereo not drawn) | 37.1 ± 9.3
CC(NCCCc1cccc(C(F)(F)F)c1)c1cccc2ccccc12 (stereo not drawn) [Cinacalcet] | 17.1 ± 4.2
Cl.Clc1ccccc1CN1CCc2sccc2C1 [Ticlopidine HCl] | 82 ± 2.9
